{"source": "PubChem BioAssay AID624296", "about": "(National Center for Advancing Translational Sciences (NCATS), 2012)", "note": "The campaign covered roughly 350,000 compounds. About 9,900 (2.8%) were called active. Not shown: some 15% with an inconclusive outcome. Only a selection was taken, and actives are over-represented in it overall. Unmarked numbers belong to inactive results. Calls come from the whole dose curve; as a rule, active = well fitted activation curve with a large enough effect; inconclusive = small, poorly fitted or top-dose-only effect; inactive = no such curve, though single readings can be large or run the other way."}
{"assay": "A quantitative high throughput screen for small molecules that induce DNA re-replication in MCF 10a normal breast cells; note: nearly all actives have a fitted effect of over 50% in size; note: potency is the fitted concentration of half-maximal effect; for activity, positive = re-replication: % of control where 0% means no effect.", "conditions": "MCF 10A DNA re-replication, Hoechst nuclear intensity, 48 h; series mostly up to 46.1 µM; activity, positive = re-replication: at the top concentration", "units": {"activity, positive = re-replication": "%"}}
{"compound": "O=C(NCc1ccccc1)c1ccc(S(=O)(=O)Nc2cccc(C(F)(F)F)c2)cc1", "activity, positive = re-replication": 4.4}
{"compound": "COc1ccc(CCC(=O)Nc2ccc(Cl)c(S(=O)(=O)N3CCOCC3)c2)cc1OC", "activity, positive = re-replication": -1.15}
{"compound": "O=C(N[C@@H]1C/C=C\\C[C@@H](CC(=O)N(CCO)Cc2ccccc2)C(=O)N[C@H](Cc2ccccc2)COC1=O)OCC1c2ccccc2-c2ccccc21", "activity, positive = re-replication": -2.36}
{"compound": "CCC(C)c1ccc(NC(=O)COC(=O)C2CCCC2)cc1", "note": "(centres undefined)", "activity, positive = re-replication": -2.86}
{"compound": "Cn1c(=O)c2c(SCC(=O)N3CCOCC3)nc(C3CC3)nc2n(C)c1=O", "activity, positive = re-replication": -4.13}
{"compound": "COc1ccc(Cl)cc1C=CC=NNC(=O)c1ccncc1", "activity, positive = re-replication": 0.633}
{"compound": "O=C(Nc1ccccc1)Oc1cccc2cccnc12", "Potency": "4.11 µM (active)"}
{"compound": "COC(=O)C1=C(C)OC(N)=C(C#N)C1c1cc(OC)ccc1OC", "note": "(centres undefined)", "activity, positive = re-replication": -1.47}
{"compound": "C=CCN1C=C(C(=O)c2ccccc2)C(=O)CC1", "activity, positive = re-replication": -10.9}
{"compound": "CCCc1nc2c(c(=O)c3ccccc3n2C)c(=O)n1C1CCCCCC1", "Potency": "14.6 µM (active)"}
{"compound": "COc1ccc(-c2csc(NC3OC(=O)c4ccccc43)n2)cc1", "note": "(centres undefined)", "Potency": "11.6 µM (active)"}
{"compound": "Cc1csc(NC(=O)c2ccc(-c3ccc(Cl)cc3Cl)o2)n1", "Potency": "18.4 µM (active)"}
{"compound": "Cc1cccc(NC(=O)c2sc3nc(N4CCOCC4)c4c(c3c2N)CCCC4)c1", "Potency": "2.91 µM (active)"}
{"compound": "Cc1ccc2c(c1)C1C[N+](C)(CC(=O)c3ccccc3)CCC1N2C(=O)c1ccccc1Cl", "note": "(centres undefined)", "activity, positive = re-replication": 1.42}
{"compound": "COc1ccccc1N1CCN(C(=O)C2Cc3ccccc3CN2C(=O)c2ccco2)CC1", "note": "(centres undefined)", "activity, positive = re-replication": 29.1}
{"compound": "O=C(c1cc2ccccc2o1)N1CCN(S(=O)(=O)c2ccc(Cl)s2)CC1", "activity, positive = re-replication": 14.5}
{"compound": "COc1cccc(CC2(CO)CCN(Cc3cnc(-c4cccc(C)c4)nc3)CC2)c1", "activity, positive = re-replication": 16.8}
{"compound": "CC[C@]1(O)CC2CN(CCc3c([nH]c4ccccc34)[C@@](C(=O)OC)(c3cc4c(cc3OC)N(C=O)[C@H]3[C@@](O)(C(=O)OC)[C@H](OC(C)=O)[C@]5(CC)C=CCN6CC[C@]43[C@@H]65)C2)C1", "note": "(some centres undefined)", "Potency": "0.651 µM (active)"}
{"compound": "CN(C)S(=O)(=O)c1ccc(C(=O)NCC2(N3CCOCC3)CCCCC2)cc1", "activity, positive = re-replication": 19.4}
{"compound": "Cc1cc2c(cc1C)NC1(C[C@H]3CCC(=O)N4CC[C@@H](C1)[C@@H]34)C(=NC(C)(C)CC(C)(C)C)N2", "note": "(some centres undefined)", "activity, positive = re-replication": -13.3}
{"compound": "CCOC(=O)C1CCN(c2ncnc3c2c(-c2ccccc2)cn3-c2ccc(C)cc2)CC1", "activity, positive = re-replication": -2.58}
{"compound": "Cc1cccn2c(=O)c3cc(C#N)c(=NC(=O)c4cccnc4)n(CC4CCCO4)c3nc12", "note": "(centres undefined)", "Potency": "13 µM (active)"}
{"compound": "COc1ccc(C(=O)NN(C)c2nc(-c3ccccc3)cc(C)c2S(C)(=O)=O)cc1", "activity, positive = re-replication": 13.4}
{"compound": "O=C(CSc1nnc(Nc2ccccc2F)s1)NC1CCCC1", "activity, positive = re-replication": 13.4}
{"compound": "Cc1onc(-c2ccccc2Cl)c1C(=O)OCc1nnc(-c2ccccc2)o1", "activity, positive = re-replication": 3.73}
{"compound": "Cn1cc(/C=C/c2nc3ccccc3c(=O)n2-c2cccc([N+](=O)[O-])c2)c2ccccc21", "activity, positive = re-replication": 10.5}
{"compound": "CSc1ncccc1C(=O)Nc1ccc2c(c1)OCO2", "activity, positive = re-replication": 2.63}
{"compound": "COc1ccccc1-c1sc2ccccc2c1-c1ccc(C(C)=O)cc1", "activity, positive = re-replication": 96.3}
{"compound": "COc1ccc(-c2nc3c(s2)CCc2onc(-c4ccc(Br)cc4)c2-3)cc1", "activity, positive = re-replication": -16.8}
{"compound": "Cc1ccc(S(=O)(=O)N2CCN(C(=O)COC(=O)CNC(=O)c3ccc(C(C)(C)C)cc3)CC2)c(C)c1", "activity, positive = re-replication": -2.41}
{"compound": "COc1ccc(CCNC(=O)COC(=O)C2CC2C)cc1", "note": "(centres undefined)", "activity, positive = re-replication": -1.5}
{"compound": "CCC(=O)c1cc(F)ccc1OCC(=O)Nc1ccc2c(c1)OCCO2", "activity, positive = re-replication": 13.1}
{"compound": "COc1ccc2nc(N3CCCC(O)C3)c(C#N)cc2c1", "note": "(centres undefined)", "activity, positive = re-replication": 6.88}
{"compound": "CCN(CC)S(=O)(=O)c1ccc(NC(=O)CN(c2cccc(F)c2)S(C)(=O)=O)cc1", "activity, positive = re-replication": 14.2}
{"compound": "COc1cccc(-c2cc(C(=O)N/N=C/c3ccc(OC)c(COC(C)=O)c3)c3ccccc3n2)c1", "activity, positive = re-replication": 9.77}
{"compound": "CC1=CC(C)(C)Nc2ccc(OC(=O)CN3C(=O)C4CCCCC4C3=O)cc21", "note": "(centres undefined)", "Potency": "7.31 µM (active)"}
{"compound": "Cc1cccc(N(CC(=O)N=Nc2c(O)[nH]c3ccccc23)S(C)(=O)=O)c1C", "activity, positive = re-replication": 11.1}
{"compound": "O=C(C1Cc2ccccc2CN1C(=O)c1ccco1)N1CCN(c2ccccc2)CC1", "note": "(centres undefined)", "activity, positive = re-replication": 7.91}
{"compound": "CCCC(=O)NC(=S)Nc1ccc(CN2CCOCC2)cc1", "Potency": "0.651 µM (active)"}
{"compound": "COCCN(Cc1ccccc1)C(=O)Cc1ccc(S(=O)(=O)N2CCOCC2)s1", "activity, positive = re-replication": -9.64}
{"compound": "COc1ccc(/C=C2\\N=C3CCCN3C2=O)cc1", "activity, positive = re-replication": 1.17}
{"compound": "CCOC(=O)c1c(-c2ccccc2)oc2ccc(OCC(N)=O)cc12", "activity, positive = re-replication": 1.72}
{"compound": "CC(CNC(=O)Cn1cnc2c(OCc3ccccc3)ncnc21)c1ccccc1", "note": "(centres undefined)", "activity, positive = re-replication": 14.7}
{"compound": "COc1ccccc1CSc1nc2ccccc2[nH]1", "Potency": "8.2 µM (active)"}
{"compound": "Cc1nc(N2CCOCC2)nc2c1CCCC2", "activity, positive = re-replication": 6.16}
{"compound": "CN(C)CCCN(C(=O)COc1ccccc1)c1nc2c(Cl)cccc2s1", "activity, positive = re-replication": 0.434}
{"compound": "O=c1c(-c2ccccc2)coc2cc(O)ccc12", "activity, positive = re-replication": -13.7}
{"compound": "COc1ccc(NS(=O)(=O)c2ccc(N3CCOCC3)c(NC(=O)/C=C/C(=O)O)c2)cc1", "activity, positive = re-replication": -2.55}
{"compound": "CC(C)N(C(=O)c1ccc(-c2ccccc2F)cc1)C(C)C", "activity, positive = re-replication": -4.52}
